Screening results deposited in PubChem BioAssay by National Center for Advancing Translational Sciences (NCATS).
RE007 growth inh: less growth of the S. pombe RE007 Vpr strain | S. pombe RE007 Vpr strain, BacTiter-Glo ATP luminescence, 24 h | hit rate 0.21% among 360,000 | Potency, µM (highest dose often 92.2 µM), inactives show top-dose activity change, negative = less growth, most hits filed as inhibitors; active means well fitted falling curve with a large enough effect; inconclusive means small, poorly fitted or top-dose-only effect; inactive means no such curve, though single readings can be large or run the other way; further: potency means the concentration at half of the fitted maximal effect; on the % scale 0 is the no-effect control and ±100 the full control effect; nearly all actives have a fitted effect of over 50% in size
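Fission yeast strain RE007, carrying one chromosomally integrated HIV-1 vpr copy, was seeded at OD 0.01 in PMG+AL medium with 23 nL pinned compound. After 24 h at 30 °C and 99% humidity, viability was read by BacTiter-Glo luminescence.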
Tb PYK inh: inhibitors of Trypanosoma brucei pyruvate kinase | TbPYK enzyme, Kinase-Glo Plus ATP luminescence, 45 min | Potency, µM (highest dose often 76.8 µM), for inactives: top-dose activity, negative = inhibition, actives largely listed as inhibitors | hit rate 0.12% among 410,000 | AID 624173; further: potency means the concentration at half of the fitted maximal effect; on the % scale 0 is the no-effect control and ±100 the full control effect; nearly all actives have a fitted effect of over 50% in size
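Activity of T. brucei pyruvate kinase was followed by Kinase-Glo Plus luminescence after the enzyme reacted 45 min at room temperature with 130 uM ADP (final) and substrate. Test compounds were added before ADP at multiple concentrations.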
Giardia FBPA inh: inhibitors of Giardia lamblia fructose-1,6-bisphosphate aldolase; A8B2U2; hit rate 0.71% among 290,000; Potency, µM (highest dose often 59.6 µM), without a hit: at the highest dose activity, negative = inhibition, usual class: inhibitors; purified Giardia FBPA; further: potency means the concentration at half of the fitted maximal effect; on the % scale 0 is the no-effect control and ±100 the full control effect; nearly all actives have a fitted effect of over 55% in size
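40 nM FBPA preincubated 10 min at RT with compound (up to 57.5 uM final), then substrate plus GAPDH/TPI/NAD/arsenate coupling and diaphorase/resazurin added. Fluorescence read after 20 min at RT, 525/598 nm.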
Shiga toxin inh: inhibitors of Shiga toxin in Vero cells; Vero cells, Shiga toxin protein synthesis inhibition reporter; inhibition, % at 38.7 µM; hit rate 9.2% among 290,000; AID 2315; in the data active means inhibition mostly above about 28%, no sharp cut-off; inactive means mostly below about 43%; further: 0% is about no effect
LmPK inh: inhibitors of Leishmania mexicana pyruvate kinase | hit rate 0.37% among 290,000 | AID 1721 | Q27686 | purified LmPK, Kinase-Glo ATP luminescence, 1 h | Potency, µM (series often up to 57.5 µM), for inactives: top-dose activity change, negative = inhibition, actives largely listed as inhibitors; further: potency means the concentration at half of the fitted maximal effect; on the % scale 0 is the no-effect control and ±100 the full control effect
Target sequence (Q27686 whole entry, looked up): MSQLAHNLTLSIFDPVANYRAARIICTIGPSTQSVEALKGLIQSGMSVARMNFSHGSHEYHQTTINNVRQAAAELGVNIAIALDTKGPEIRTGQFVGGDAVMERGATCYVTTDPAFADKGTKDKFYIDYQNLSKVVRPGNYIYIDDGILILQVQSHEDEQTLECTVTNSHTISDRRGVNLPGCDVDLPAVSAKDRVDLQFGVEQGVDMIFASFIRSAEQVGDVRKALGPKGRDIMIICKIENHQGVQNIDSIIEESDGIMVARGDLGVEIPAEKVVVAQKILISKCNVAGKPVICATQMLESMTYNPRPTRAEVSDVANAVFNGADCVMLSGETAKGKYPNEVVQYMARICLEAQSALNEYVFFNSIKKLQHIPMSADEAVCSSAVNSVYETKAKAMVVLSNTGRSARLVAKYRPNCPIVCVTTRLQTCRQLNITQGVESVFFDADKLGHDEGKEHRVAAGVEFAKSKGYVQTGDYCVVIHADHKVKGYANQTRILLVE
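Kinase-Glo luminescence read after 1 h RT reaction of 0.1 nM LmPK with 0.5 mM PEP and 0.1 mM ADP. Activity scaled between uninhibited and enzyme-free controls.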
CHX counter: counter-screen for Shiga toxin inhibitors: cycloheximide protein synthesis inhibition; hit rate 12% among 300,000; max response, %; cell reporter, cycloheximide protein synthesis inhibition counterscreen; in the data active means max response mostly above about 13%, no sharp cut-off; inactive means mostly below about 14%; further: read at 38.3 µM for the half of the compounds with a filed dose; 0% is about no effect
* = called active by the depositor; ? = inconclusive; / = no result given; + = active, no number; [ ] = dose if it differs, or a comment. This excerpt belongs to a sample that is enriched for hits. Unless noted, the call rests on the fitted dose curve; in most records, active means well fitted curve in the direction sought with a large enough effect; inconclusive means small, poorly fitted or top-dose-only effect, or another doubt; inactive means no such curve, though single readings can be large; an effect the other way counts as inactive or inconclusive.

SMILES	RE007 growth inh	Tb PYK inh	Giardia FBPA inh	Shiga toxin inh	LmPK inh	CHX counter
CNC(=O)Nc1ccc(Cl)cc1	20%	-4%	6%	18	-1%	21*
COc1cccc(-c2ccc(NC(=O)C3CCCN(Cc4cnc(C)n4C)C3)cc2)c1 (configuration not stated)	8%	2%	3%	-4	2%	3
CN(C)c1ccc(/C=N/N2C(=O)c3ccccc3C2=O)cc1	23%	-12%	2%	76*	?	55*
O=C(CSC1=Nc2ccccc2C2=NC(CCC(=O)NC3CCCCC3)C(=O)N12)Nc1cccc(C(F)(F)F)c1 (configuration not stated)	/	-7%	/	/	/	/
CCOC(=O)C1CCN(C(=O)c2cc3cc4ccc(C)cc4nc3o2)CC1	-3%	-12%	-7%	45*	0%	30*
Cc1cccc(C(C)C)c1NC(=O)Cn1c(=O)oc2cc(S(=O)(=O)N3CCCC3)ccc21	/	3%	/	/	/	/
O=C(CCC(=O)N1CCSc2ccccc21)NC1CCCCC1	0%	-3%	8%	-5	-5%	-3
CCOC(=O)N1CCC(N2Cc3cccc(C(=O)Nc4ccc(N(CC)CC)cc4C)c3C2=O)CC1	5%	?	3%	-21	-17%	-4
Cc1ccc(-n2nc(C(=O)Nc3ccc(F)cc3F)c3c4ccccc4n(C)c3c2=O)cc1	/	-3%	/	/	/	/
COc1ccc(C(=O)Nc2nnc(SCC(=O)Nc3ccc(NC(C)=O)cc3)s2)c(OC)c1	-3%	4%	/	119*	-6%	48*
CCOC(=O)Nc1cc(C(=O)OCC)c(C)nc1C	-9%	1%	1%	12	-3%	-5
COc1ccc(Cn2c(O)c(C=Nc3ccc(OC)cc3)c3ccccc3c2=O)cc1	-2%	-9%	-8%	-6	1%	-3
N#Cc1nc(Cc2cccc3ccccc23)oc1NCc1ccc(F)cc1	2%	-6%	-12%	-9	5%	-2
COc1ccc(OCC(=O)Nc2ccc(-c3nc4cc(C)c(C)cc4o3)cc2)cc1	/	-4%	/	98*	/	51*
Cc1nc2ccccc2c(=O)n1/N=C/c1ccc(C(C)C)cc1	10%	-1%	0%	38*	-7%	22*
Cc1ccc(SCC(c2ccccc2)N2CCN(CCc3ccccc3)CCC2=O)cc1 (configuration not stated)	/	/	4%	35*	/	48*
CC(=O)c1cccc(NC(=O)N2CCCC2C(=O)Nc2ccc3c(c2)OCCO3)c1 (configuration not stated)	7%	-1%	-10%	87*	-9%	14*
CSc1nc(-c2ccc(Cl)cc2)nn1C(=O)c1ccccc1	-3%	-8%	-2%	112*	-8%	24*
Cc1cccn2cc(-c3ccc(Cl)cc3)nc12	?	-9%	-17%	62*	?	45*
O=C1C=CC(O)(c2cc(=O)c3c(O)cc(O)cc3o2)C=C1	2%	-18%	4%	93*	-5%	45*
CC(C)c1ccc(C(O)Cc2nc3ccccc3n2C)cc1 (configuration not stated)	-3%	-1%	-9%	127*	1%	60*
Cc1ccc(-c2nnc(SCC(N)=O)n2C)cc1	-21%	1%	0%	-24	-9%	3
Cc1nn(C(C)C(=O)N2CCN(c3ccc(F)cc3)CC2)c(=O)c2c1sc1ccccc12 (configuration not stated)	/	-4%	/	/	/	/
O=C(Nc1ccc(Cl)cc1C(=O)N1CCOCC1)c1ccco1	-6%	-19%	0%	-6	-2%	-3
N#CC1=C2SCN(Cc3ccccc3)CN2C(=O)CC1c1cccs1 (configuration not stated)	-13%	?	?	-3	-5%	-5
SMILES	RE007 growth inh	Tb PYK inh	Giardia FBPA inh	Shiga toxin inh	LmPK inh	CHX counter
CCOCCCNC(=O)c1cc2c(s1)-c1ccccc1SC2	-17%	?	11%	63*	-3%	16
Cc1cccc(-c2noc(CNC(=O)c3ccco3)n2)c1	10%	-12%	-5%	29	1%	2
CC(=O)N(c1nnc(-c2cccc(C)c2)s1)C1CCCC1	11%	4%	7%	/	-1%	40*
COc1cc(C)ccc1OCc1cc(C(=O)N(C)CCCN2CCOCC2)no1	-5%	-11%	-7%	96*	0%	55*
Cc1ccccc1N1CCN(c2ccccc2NC(=O)/C=C\C(=O)O)CC1	6%	-9%	/	/	/	/
Nc1cccc(-c2nc3ccccc3s2)c1	?	-13%	-4%	69*	14µM*	31*
COCCNc1oc(COc2cccc(C)c2)nc1C#N	20%	0%	1%	+	-1%	19*
Cc1ccc(C)c(NC(=O)c2cnn(-c3ccccc3)c2C)c1	5%	-7%	-3%	/	-2%	40*
CCCCCCCCCCCCCCCC(=O)OC[C@H](O)[C@H]1OC[C@@H](O)[C@@H]1O	/	2%	/	/	/	/
Cc1ccc(NC(=S)N2CCCC(c3nc4ccc(C)cc4[nH]3)C2)c(C)c1 (configuration not stated)	16%	0%	-5%	6	5%	10*
CN1CC(C(=O)O)Cc2c1ccc1ccccc21 (configuration not stated)	-9%	2%	10µM*	19	-1%	14
CCCC(=O)c1ccc(N2CCOCC2)c(F)c1	-21%	-3%	4%	68*	-1%	38*
CN(C)CCN(C(=O)c1ccc(S(=O)(=O)N(C)c2ccccc2)cc1)c1nc2ccc(Cl)cc2s1	-6%	3%	/	64*	-7%	34*
CCOc1ccccc1NC(=O)NNC(=O)CCc1ccc(OC)cc1	-6%	5%	1%	-10	8%	-3
O=C(CSc1ccccc1)NC1CCCCCCC1	24%	-2%	1%	62*	1%	40*
CC(=O)OCC(NC(=O)C(CCCCNC(=O)OCc1ccccc1)NC(=O)OC(C)(C)C)C1OC(n2ccc(=O)[nH]c2=O)C(OC(C)=O)C1OC(C)=O (configuration not stated)	/	/	8%	-9	/	-3
COC(=O)c1ccc(NC(=O)COc2ccc(S(=O)(=O)NC(C)(C)C)cc2)cc1	2%	2%	3%	11	-5%	4
Cc1c(C)c(C)c2[nH]c(-c3ccc4c(c3)OCO4)nc2c1C	-18%	-10%	-2%	68*	9%	27*
CCc1ccc(C(=O)/C=C2\Sc3ccccc3NC2=O)cc1	11%	7%	-10%	88*	-3%	50*
Cc1ccc(OCn2c(=O)sc3ccccc32)cc1	0%	8%	6%	65*	-10%	47*
O=C(NCc1cccnc1)c1c[nH]c2cc3c(cc2c1=O)OCCO3	-3%	-10%	6%	145*	1%	35*
Cc1ccc(Nc2nc(C(=O)N3CCC(C(=O)NC(C)C)CC3)cs2)cc1	-4%	0%	-1%	17	-10%	17*
COc1ccc(-c2cc(C(F)(F)F)nc(SCC(=O)NCC(C)C)n2)cc1OC	/	3%	/	/	/	/
COc1ccccc1N1CCN(S(=O)(=O)c2ccc(-c3ccno3)cc2OC)CC1	/	0%	/	/	/	/
Cc1cc(N)c(-n2cc3c(=O)n(C)c(=O)n(C)c3c2)cc1C	-15%	-5%	-28%	35	?	40*
CCc1ccccc1OCCSc1nnc(-c2cc(OC)c(OC)c(OC)c2)o1	/	-8%	/	/	/	/
